Source: PubChem BioAssay (National Center for Advancing Translational Sciences (NCATS))
Cruzain noTriton: blocks cruzain activity in detergent-free assay | Potency, µM, without a hit: max response, negative = inhibition, actives largely listed as inhibitors | AID 1476 | purified cruzain, Z-FR-AMC fluorescence, no detergent | 200,000 compounds, 2.3% hits | P25779;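 further: plate controls were enzyme without inhibitor for no effect and buffer without enzyme for full effect; nearly all actives have a fitted effect of over 40% in size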
Target sequence (P25779 123-467 limits assumed): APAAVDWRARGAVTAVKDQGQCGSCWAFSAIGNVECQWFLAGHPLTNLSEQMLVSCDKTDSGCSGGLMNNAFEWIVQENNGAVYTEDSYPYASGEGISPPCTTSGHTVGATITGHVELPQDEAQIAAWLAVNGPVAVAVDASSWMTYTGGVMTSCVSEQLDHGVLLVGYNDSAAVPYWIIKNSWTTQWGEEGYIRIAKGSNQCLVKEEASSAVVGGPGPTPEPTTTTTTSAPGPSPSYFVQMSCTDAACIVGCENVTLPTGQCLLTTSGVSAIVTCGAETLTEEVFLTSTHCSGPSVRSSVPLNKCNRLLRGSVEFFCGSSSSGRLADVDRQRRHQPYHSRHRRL
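Detergent-free condition (0.00005% Triton X-100) in acetate buffer pH 5.5 with DTT. 1.5 nM enzyme and compound were pre-mixed 15 min, then 2 uM Z-FR-AMC substrate added; reaction progress from fluorescence change between first and third reads (60 s).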
Cruzain inh Det: blocks cruzain activity in presence of Triton detergent. AID 1478. 200,000 compounds, 0.43% hits. P25779. Potency, µM, for the others: max response, negative = inhibition, actives largely listed as inhibitors. purified cruzain, Z-FR-AMC fluorescence, 0.01% Triton;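 further: plate controls were neutral wells for no effect and buffer without enzyme for full effect; nearly all actives have a fitted effect of over 40% in size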
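15 min RT preincubation of 1.5 nM cruzain with compound, then 2 uM Z-FR-AMC added; kinetic AMC fluorescence, 60 s delta. Triton X-100 0.01%, pH 5.5.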
Numbers without * were called inactive; ? = inconclusive; ! = not confirmed by another sample. Shown are actives, neighbours in structure and some others; about 2.6% of the full set was active somewhere. The call rests on the fitted dose curve; in most records, active means well fitted curve in the direction sought with a large enough effect; inconclusive means small, poorly fitted or top-dose-only effect, or another doubt; inactive means no such curve, though single readings can be large; an effect the other way counts as inactive or inconclusive. Potency means the concentration at half of the fitted maximal effect.

SMILES	Cruzain noTriton	Cruzain inh Det
O=C(Nc1ccc(Cl)c(C(F)(F)F)c1)c1ccc2c(c1)CCN2S(=O)(=O)c1ccccc1	25.1µM*	-0.2%
CCCn1c2c(c(O)c(C(=O)NCc3ccccc3)c1=O)CCCC2	-0.7%	-3.1%
Cc1c(Cc2ccccc2)c(=O)oc2c(CN(C)C)c(O)c(Cl)cc12	?	20µM*
COc1ccc(NCc2cc3cc4c(cc3n(CC(=O)Nc3ccc(F)cc3F)c2=O)OCO4)cc1	?	-5.0%
OC[C@@H]1O[C@@H](n2cnc3c(N[C@H]4CCC[C@@H]4O)ncnc32)[C@H](O)[C@H]1O	9.8%	2.3%
COc1ccc(C(=O)Nc2ccc(C(F)(F)F)n(C)c2=O)cc1	-8.7%	-1.7%
COc1ccc(NC(=O)CSc2nc3ccccc3cc2Cc2ccccc2)cc1	?	-1.7%
CCOc1ccc(S(=O)(=O)N2CCN(C(=S)NCc3ccco3)CC2)cc1	-5.3%	-3.8%
Cc1nccc2c1[nH]c1ccccc12	39.8µM*!	?
COc1c(Cl)cc(Cl)cc1/C=C/C(=O)c1ccc(NC(=O)c2cccs2)cc1	31.6µM*	-2.8%
CCCCNC(=O)c1cc2n(n1)C(C(F)(F)F)CC(c1ccccc1)N2 (stereo unspecified)	?	-2.1%
COc1ccc(NC(=O)CN2C(=O)C3(SCC(=O)N3c3ccccc3)c3ccccc32)cc1Cl (stereo unspecified)	20µM*	-5.1%
CCOC(=O)N1CCN(C(=O)CSc2ccccc2)CC1	-3.3%	6.9%
COc1ccc(N2CCN(CC(=O)Nc3nnc(-c4ccccc4)s3)CC2)cc1	25.1µM*	0.6%
Cc1ccc(-c2cc(-c3ccccc3)c(C#N)c(SCC(O)CS(=O)(=O)Cc3ccccc3)n2)cc1 (stereo unspecified)	10µM*	-3.4%
COc1ccc(C2=CC(c3ccc(OC)c(OC)c3)NC(=S)N2)cc1 (stereo unspecified)	-2.2%	3.5%
COc1cccc(NC(=O)C2CCN(S(=O)(=O)c3cc(-c4noc(C)n4)ccc3C)CC2)c1	?	-1.2%
CCCCCCSc1nc(N)c2c3c(sc2n1)CCCC3C (stereo unspecified)	-26.2%	-4.7%
Cc1ccc(C(=O)c2c(N)c(-c3nc(-c4ccc5c(c4)OCO5)cs3)c3ccccn23)cc1C	1.58µM*	-3.9%
CCOC(=O)c1noc2ncn(CC(=O)Nc3ccc(F)cc3Cl)c(=O)c12	3.0%	-1.6%
C=CCn1c(SCC(=O)Nc2cccc3ccccc23)nnc1-c1cnccn1	-12.0%	-8.7%
c1ccc(C2=Nn3c(nnc3-c3cc(-c4ccccc4)n[nH]3)SC2)cc1	-6.5%	-6.9%
CC1CCCCN1CCNC(=O)C1CCN(S(=O)(=O)N2CCCCC2)CC1 (stereo unspecified)	-9.0%	2.6%
O=C1N=C(N2CCOCC2)S/C1=C/c1cccs1	-1.2%	-5.6%
Cc1ccc(NC(=O)/C(=C/c2ccncc2)NC(=O)c2ccccc2)cc1	-8.0%	-4.1%
SMILES	Cruzain noTriton	Cruzain inh Det
Cc1ccc(C)c(NC(=O)c2cc(-c3ccccc3)nn2-c2ccccc2)c1	6.1%	-7.4%
Cc1ccc(CNC(=O)Cc2nc3nc(C)cc(C)n3n2)cc1	-4.8%	1.2%
COc1ccc(C(=O)Nc2ccc3c(c2)CCCN3S(=O)(=O)c2ccc(C)cc2)cc1	?	-2.7%
COC(=O)c1sc(NC(=O)COc2cccc3ccccc23)nc1C	?	5.2%
Cc1ccc(S(=O)(=O)NCCSc2nnc(N)s2)cc1	?	-2.9%
COCCn1c(=N)c(C(=O)NCCc2ccc(OC)cc2)cc2c(=O)n3cccc(C)c3nc21	-2.8%	-4.2%
CCC(C)c1ccc2oc(-c3ccc(NC(=O)c4ncn[nH]4)cc3)nc2c1 (stereo unspecified)	3.98µM*	-10.3%
CCn1c(O)c(/C=C2\C=NN=C2c2ccc(C)cc2)sc1=S	12.6µM*	-5.0%
C/C(=N\NC(=O)CSCc1ccc(Cl)cc1)c1ccc(NC(=O)c2ccccc2)cc1	25.1µM*	-4.0%
CCc1cccc(C)c1NC(=O)CN(C)Cc1cccc(F)c1	9.5%	-0.5%
CC(C)(C)c1nn2cnnc2n(/N=C/c2cccc3ccccc23)c1=O	18.5%	-2.1%
CCCC(O)c1nc2ccccc2n1Cc1ccccc1OC (stereo unspecified)	-4.2%	-1.2%
O=c1[nH]c2ccc(Cl)cc2c(-c2ccccc2)c1SC(=S)N1CCCCC1	-60.7%	-4.3%
O=C(COc1ccccc1)N(Cc1ccccc1)c1nc(-c2ccccc2)cs1	?	5.8%
CC(=O)c1nn(-c2cccc(Br)c2)cc1C(=O)c1ccc(Br)cc1	12.6µM*	4.1%
O=c1cc(-c2ccccc2)c2ccc3c(c2o1)CN(Cc1ccccc1)CO3	?	-25.3%
COCCCNC(=O)c1cc2c(=O)n3cccc(C)c3nc2n(C(C)C)c1=N	?	25.1µM*
Cc1cc(-c2cccs2)c2c(N)c(C(=O)c3ccc4c(c3)OCO4)sc2n1	25.1µM*	-6.5%
Cc1ccc(C(=O)c2cnc3ccccc3c2-c2ccccc2)cc1	4.9%	-1.4%
COc1ccc(/C=C2\N=C(C)N(c3ccc(C(=O)O)cc3)C2=O)cc1OC	-8.4%	-9.8%
CC(C)c1noc(-c2ccccc2OCC(=O)Nc2ccccc2[N+](=O)[O-])n1	?	-10.1%
O=c1c2c3c(sc2n(CCN2CCCC2)c(=O)n1Cc1ccco1)CCCCC3	?	5.2%
CCNc1nc(SCc2ccccc2)nc(N2CCOCC2)n1	1.6%	-10.1%
O=C(Cc1ccc(Cl)cc1)Nc1ccc(NC(=O)c2ccccc2)cc1	25.1µM*	0.9%
CC1CCCN(c2ccc(C(=O)NCc3ccco3)cc2[N+](=O)[O-])C1 (stereo unspecified)	-1.1%	-7.2%
SMILES	Cruzain noTriton	Cruzain inh Det
CCOc1cc(CNCc2ccncc2)cc(Br)c1OCc1ccccc1F	0.1%	-1.3%
Cc1c(C(=O)O)oc2ccc(S(=O)(=O)NCc3ccc(F)cc3)cc12	-1.2%	2.2%
CCOc1ccc(-c2cn3c(n2)sc2cc(C(=O)NCCCN4CCCCC4)ccc23)cc1	3.98µM*	-1.6%
CN(C)CCn1c(=O)n(Cc2ccco2)c(=O)c2c3c(sc21)CCCCC3	5.0%	4.7%
COc1cccc(OCc2cc(C3Nc4ccccc4C(=O)N3Cc3ccco3)ccc2OC)c1 (stereo unspecified)	15.8µM*	-6.5%
Fc1ccccc1N1CCN(Cc2nnc(-c3ccc4c(c3)OCO4)o2)CC1	3.5%	0.3%
Cc1c(CN(C)C(=O)c2ccc(Br)o2)cnn1C	9.9%	-2.8%
O=C1OCCN1C(=O)[C@H]1[C@H](c2ccc(Cl)cc2)C(c2ccccc2)=NN1c1ccc(Br)cc1	11.2µM*	-2.6%
COc1ccc2c(c1)c(=O)c(S(=O)(=O)c1ccc(Cl)cc1)cn2Cc1cc(C)ccc1C	10µM*	-3.7%
Cc1cccc(C(=O)NCCc2nc3ccccc3n2CCC(C)C)c1	20.4%	12.6µM*
O=C(Cn1c2ccccc2c(=O)c2cc([N+](=O)[O-])ccc21)Nc1ccccc1Cl	?	-25.7%
O=C(Cn1nnc(-c2ccc(Cl)cc2)n1)NCCC1=CCCCC1	20µM*	10.5%
CSc1ccc(/C=C(/NC(=O)c2ccc(C)cc2)C(=O)Nc2cccc(C)c2)cc1	6.31µM*	-5.8%
Cc1nc2nc(SCC(=O)NCCc3ccc(Cl)cc3)nn2c(C)c1Cc1ccccc1Cl	?	1.3%
Cc1nc2sc(C(c3ccc(Cl)cc3)N3CC(C)OC(C)C3)c(O)n2n1 (stereo unspecified)	?	2.3%
Cc1cc(C(=O)COc2ccc(-c3nnco3)cc2)c(C)n1Cc1ccccc1	15.8µM*	2.7%
Cc1c(OCc2ccc([N+](=O)[O-])cc2)ccc2c3c(c(=O)oc12)CCC3	-19.3%	-0.7%
O=C1CC(N2CCN(c3ccccc3Cl)CC2)C(=O)N1c1ccccc1 (stereo unspecified)	10.4%	0.5%
Cc1cccc(-c2nnn3c2nc(NCCc2ccc(S(N)(=O)=O)cc2)c2ccccc23)c1	?	-1.5%
